Data taken from PubChem BioAssay (EPA / NIEHS).
Calls of active or inactive are those of the source. The calls were made as follows: active = hit-call score of the fitted dose curve at least 0.9, where 1 is the maximum; inactive = score below 0.9.

Legend:
[1] = APR_HepG2_CellCycleArrest_24hr: Apredica 24-hour HepG2 Assay for Cell Cycle Arrest (AID 2282905); details: imaging, actives raise or lower the signal;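 also: cell cycle arrest scored as ratio of 2N to 4N nuclear DNA content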
How it was run: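 Cell cycle arrest is scored from nuclear DNA content measured by high-content imaging of Hoechst 33342-stained HepG2 cells following 24-hour treatment at ten concentrations up to 200 uM, with DMSO as baseline.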

[2] = APR_HepG2_NuclearSize_24hr: Apredica 24-hour HepG2 Assay for Nuclear Size (AID 2282907); details: high-content imaging, actives raise or lower the signal
How it was run: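 Compounds in DMSO (final 0.5%) were added to human HepG2 hepatoma cells at ten concentrations up to 200 uM for 24 hr. Fixed nuclei were stained with Hoechst 33342, and nuclear diameter was quantified from automated images.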

[3] = APR_HepG2_CellLoss_24hr: Apredica 24-hour HepG2 Assay for Cell Loss (AID 2282908); details: high-content imaging;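 as to AC50: fit in both directions so a hit may be cell loss or gain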
How it was run: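 Cell number is quantified by fluorescence imaging of Hoechst 33342-stained nuclei following dosing at 0.39–200 uM in 0.5% DMSO. Curves are fitted in both directions from the DMSO baseline.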

[4] = APR_HepG2_MicrotubuleCSK_24hr: Apredica 24-hour HepG2 Assay for Microtubule CSK Stabilty (AID 2282909); details: HepG2 microtubule cytoskeleton imaging, actives raise or lower the signal
How it was run: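 Steps: dose HepG2 for 24 h (0.39–200 uM, 0.5% DMSO); fix 30 min in 3.7% formaldehyde at room temperature; permeabilize; stain alpha-tubulin 60 min; image microtubule cytoskeleton at 20x. Signal change fitted in both directions relative to DMSO.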

[5] = APR_HepG2_MitoticArrest_24hr: Apredica 24-hour HepG2 Assay for Mitotic Arrest (AID 2282910); details: high-content imaging, actives raise or lower the signal
How it was run: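 HepG2 cells, 24 h exposure at 0.39-200 uM (10 concentrations, duplicate, 0.5% DMSO). Fixed, stained for phospho-histone H3 with Hoechst; imaged by high-content microscopy, bidirectional fit versus DMSO.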

[6] = APR_HepG2_MitoMembPot_24hr: Apredica 24-hour HepG2 Assay for Mitochondrial Membrane Potential (AID 2282911); details: imaging, actives raise or lower the signal
How it was run: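 HepG2, 24 hr dosing, 10 concentrations 0.39–200 uM, 0.5% DMSO final. Live-cell MitoTracker Red CMXRos 250 nM 30 min, then 3.7% formaldehyde fix. HCS fluorescence imaging, 20x; bidirectional fit vs DMSO baseline.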

[7] = APR_HepG2_MitoMass_24hr: Apredica 24-hour HepG2 Assay for Mitochondrial Mass (AID 2282912); details: high-content imaging, actives raise or lower the signal
How it was run: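 The liver line HepG2 was dosed in duplicate across a 0.39–200 uM series, with final DMSO held at 0.5% v/v, and harvested at 24 hr. High-content imaging measured mitochondrial dye staining.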

[8] = APR_HepG2_p53Act_24hr: Apredica 24-hour HepG2 Assay for p53 Activation (AID 2282913); details: high-content imaging, actives raise or lower the signal;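 also: p53 protein immunofluorescence averaged per cell in HepG2 with Hoechst nuclei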
How it was run: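 Read-out: Cy5 immunofluorescence for p53 in fixed, permeabilized HepG2, imaged by HCS with Hoechst-defined nuclei. Dosing was 24 hr at 0.39–200 uM in 0.5% DMSO. Curves were fitted bidirectionally relative to DMSO.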

[9] = APR_HepG2_CellCycleArrest_72hr: Apredica 72-hour HepG2 Assay for Cell Cycle Arrest (AID 2282914); details: high-content imaging, actives raise or lower the signal
How it was run: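 HepG2, 72 hr exposure, 10-point 0.39–200 uM, duplicate, 0.5% DMSO final. Fix 3.7% formaldehyde 30 min RT, Triton X-100 0.5%, Hoechst 33342 2 ug/mL. ArrayScan 20x, six fields/well; DNA content per nucleus; bidirectional fit vs DMSO.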

[10] = APR_HepG2_CellLoss_72hr: Apredica 72-hour HepG2 Assay for Cell Loss (AID 2282915); details: high-content imaging
How it was run: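 HepG2 cells exposed 72 h to compound at 0.39–200 uM (10 concentrations, duplicate) in 0.5% DMSO. Fixed with 3.7% formaldehyde and Hoechst 33342-stained. Imaged at 20x; nuclear count gives cell number, fitted bidirectionally versus DMSO.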

SMILES	outcome [1]	outcome [2]	AC50 [3]	outcome [4]	AC50 [5]	outcome [6]	AC50 [7]	outcome [8]	outcome [9]	AC50 [10]	outcome [3]	outcome [5]	outcome [7]	outcome [10]	AC50 [6]	AC50 [8]	AC50 [9]	AC50 [1]	AC50 [2]
CCCN(C1CCN(C(=O)C2CCNCC2)CC1)[C@@H]1CCc2ccc(OC)cc2C1	inactive	inactive	100 µM (active)	inactive	67.5 µM (active)	inactive	100 µM (active)	inactive	inactive	95 µM (active)									
Cc1ccc(S(=O)(=O)O)cc1C	inactive	inactive		inactive		inactive		inactive	inactive	0.0391 µM (active)	inactive	inactive	inactive						
CCCCCCCCCCCCc1ccccc1	inactive	inactive		inactive		inactive		inactive	inactive		inactive	inactive	inactive	inactive					
CC/C(=C\C(=N/O)C(N)=O)C(C)[N+](=O)[O-] (stereo not given)	inactive	inactive		inactive		inactive		inactive	inactive		inactive	inactive	inactive	inactive					
Cn1c(=O)c2c(ncn2C)n(C)c1=O	inactive	inactive		inactive		inactive		inactive	inactive		inactive	inactive	inactive	inactive					
CC(C)CCO	inactive	inactive		inactive		inactive		inactive	inactive		inactive	inactive	inactive	inactive					
CC(C)=CCCC(C)=CC=O	inactive	inactive		inactive		inactive		inactive	inactive		inactive	inactive	inactive	inactive					
COc1ccc2sc(C(=O)Nc3nnn[nH]3)c(OC(C)C)c2c1	inactive	inactive		inactive		inactive		inactive	inactive	39.9 µM (active)	inactive	inactive	inactive						
CC1(C)C(=O)N(Br)C(=O)N1Br	inactive	inactive		inactive		inactive		inactive	inactive		inactive	inactive	inactive	inactive					
O=C(OC[C@H]1O[C@@H](OC(=O)c2cc(O)c(O)c(OC(=O)c3cc(O)c(O)c(O)c3)c2)[C@H](OC(=O)c2cc(O)c(O)c(OC(=O)c3cc(O)c(O)c(O)c3)c2)[C@@H](OC(=O)c2cc(O)c(O)c(OC(=O)c3cc(O)c(O)c(O)c3)c2)[C@@H]1OC(=O)c1cc(O)c(O)c(OC(=O)c2cc(O)c(O)c(O)c2)c1)c1cc(O)c(O)c(OC(=O)c2cc(O)c(O)c(O)c2)c1	inactive	inactive		inactive			23.9 µM (active)		inactive	21.4 µM (active)	inactive	inactive			26.4 µM (active)	20.8 µM (active)			
CCOC(=O)CC(CC(=O)OCC)(OC(C)=O)C(=O)OCC	inactive	inactive		inactive		inactive		inactive		45.8 µM (active)	inactive	inactive	inactive				82.1 µM (active)		
Oc1ccc2c(c1)-c1ccccc1C2	inactive	inactive	100 µM (active)	inactive	116 µM (active)	inactive	111 µM (active)			86.1 µM (active)						100 µM (active)	124 µM (active)		
CCNc1ccccc1	inactive	inactive		inactive		inactive		inactive	inactive		inactive	inactive	inactive	inactive					
O=C(O)c1cc(N=Nc2ccc(S(=O)(=O)Nc3ccccn3)cc2)ccc1O	inactive	inactive		inactive				inactive	inactive		inactive	inactive	inactive	inactive	95.9 µM (active)				
Nc1nc2ncc(CNc3ccc(C(=O)N[C@@H](CCC(=O)O)C(=O)O)cc3)nc2c(=O)[nH]1	inactive	inactive		inactive		inactive		inactive	inactive		inactive	inactive	inactive	inactive					
O=C(O)CC(O)C(=O)O (stereo not given)	inactive	inactive		inactive		inactive		inactive	inactive		inactive	inactive	inactive	inactive					
CC(=O)OC[C@H]1O[C@@](COC(C)=O)(O[C@H]2O[C@H](COC(C)=O)[C@@H](OC(C)=O)[C@H](OC(C)=O)[C@H]2OC(C)=O)[C@@H](OC(C)=O)[C@@H]1OC(C)=O	inactive	inactive		inactive		inactive		inactive	inactive		inactive	inactive	inactive	inactive					
COc1ccc(/C=C/S(=O)(=O)NC(=O)c2ccc(C)cc2Cl)cc1		inactive		inactive				inactive	inactive	57.3 µM (active)	inactive	inactive	inactive		14.7 µM (active)			102 µM (active)	
O=P(OC(CCl)CCl)(OC(CCl)CCl)OC(CCl)CCl	inactive		55.6 µM (active)	inactive	44.9 µM (active)	inactive	49.4 µM (active)	inactive		47.1 µM (active)							49.1 µM (active)		48 µM (active)
Clc1nc(Cl)c(Cl)c(Cl)c1Cl		inactive	45 µM (active)	inactive	77.3 µM (active)	inactive	102 µM (active)			72 µM (active)						38.6 µM (active)	20 µM (active)	40 µM (active)	
CCn1nc(Cc2ccccc2)cc1C1CCN(C[C@H]2C[C@H](N(C)[C@@H](C(=O)O)C(C)C)C[C@@H]2c2cccc(F)c2)CC1		inactive		inactive		inactive		inactive	inactive	90.9 µM (active)	inactive	inactive	inactive					46.3 µM (active)	
